# Laboratory results reported in PubChem BioAssay (NCATS).
# Results filed as inconclusive are left out. Entries that show only a call come without a potency. For some of these results: Potency and affinity values are given separately. Activity calls are given as the source filed them.
# Tests used:
# [1] = Ebola virus entry assay, green channel fluorescence
# [2] = Ebola virus entry assay, blue channel fluorescence
# [3] = Ebola virus entry assay, reporter ratio channel; AC50: Channel type: primary unless noted; outcome: Channel type: primary unless noted
# [4] = Ebola virus entry assay, blue channel (ratio component)
# [5] = Ebola virus entry reporter assay, green channel fluorescence
# [6] = Ebola virus entry cell assay, ratio channel
# [7] = Ebola virus entry assay, ratio channel
# [8] = qHTS assay for measurement of the activity of small molecule inhibitors on Zika virus induced Caspase-3 activity in human iPSC derived neural progenitor cells (hNPCs) (AID 1224857; active = well fitted inhibition curve with a large enough effect; also: nearly all actives have a fitted effect of over 65% in size); settings: hNPCs ZIKV-induced caspase-3/7, Caspase-Glo luminescence, 6 h; series mostly up to 45.7 µM
# Method in brief: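 Human iPSC-derived neural progenitor cells pretreated 1 hr with compounds, then infected with Zika virus (2 FFU/cell) for 6 hours at 37 C. Caspase-3/7 measured by Caspase-Glo luminescence; % inhibition calculated from induction scaled to uninfected (0%) and infected (100%) wells.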
# [9] = qHTS assay for measurement of the activity of small molecule inhibitors on Zika virus induced Caspase-3 activity in human astrocytoma cells (AID 1224859; active = well fitted inhibition curve with a large enough effect); settings: SNB-19 ZIKV-induced caspase-3/7, luminescence, 6 h; series mostly up to 45.7 µM
# Method in brief: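 SNB-19 astrocytoma cells, 250/well, pretreated 1 h with compounds, then Zika virus at 2 FFU/cell for 6 h at 37 C; Caspase-Glo 3/7 luminescence after 30 min; percent inhibition normalised to uninfected and infected controls.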
smiles,measurement,setting,value
Cc1noc(NS(=O)(=O)c2ccc(N)cc2)c1C,outcome,[1],inactive
same,outcome,[2],inactive
same,outcome,[3],inactive
same,outcome,[4],inactive
same,outcome,[5],inactive
same,outcome,[6],inactive
Nc1ccc(S(=O)(=O)c2ccc(N)cc2)cc1,outcome,[1],inactive
same,outcome,[2],inactive
same,outcome,[3],inactive
same,outcome,[4],inactive
same,outcome,[5],inactive
same,outcome,[6],inactive
C[N+](C)(C)CC(O)CC(=O)[O-] (stereo not given),outcome,[1],inactive
same,outcome,[2],inactive
same,outcome,[3],inactive
same,outcome,[4],inactive
same,outcome,[6],inactive
CCC1=C(C)CN(C(=O)NCCc2ccc(S(=O)(=O)NC(=O)NC3CCC(C)CC3)cc2)C1=O (stereo not given),outcome,[1],inactive
same,outcome,[2],inactive
same,outcome,[3],inactive
same,outcome,[4],inactive
same,outcome,[5],inactive
same,outcome,[6],inactive
NC(=O)COCCN1CCN(C(c2ccccc2)c2ccc(Cl)cc2)CC1 (stereo not given),outcome,[1],inactive
same,outcome,[2],inactive
same,outcome,[3],inactive
same,outcome,[4],inactive
same,outcome,[5],inactive
same,outcome,[6],inactive
C#C[C@]1(O)CC[C@H]2[C@@H]3CCc4cc(OC5CCCC5)ccc4[C@H]3CC[C@@]21C,AC50,[7],5.01 µM (active)
same,AC50,[3],5.01 µM (active)
same,outcome,[4],inactive
COc1ccccc1N1CCN(CCCCNC(=O)c2ccc(-c3ccc(C(C)=O)cc3)cc2)CC1,outcome,[7],inactive
same,outcome,[3],inactive
same,outcome,[4],inactive
CN/C(=C\[N+](=O)[O-])NCCSCc1csc(CN(C)C)n1,outcome,[1],inactive
same,outcome,[2],inactive
same,outcome,[3],inactive
same,outcome,[4],inactive
same,outcome,[6],inactive
C[C@H]1[C@@H]2Cc3ccc(O)cc3[C@@]1(C)CCN2C,outcome,[7],inactive
same,outcome,[3],inactive
same,outcome,[8],inactive
same,outcome,[9],inactive
CC(O)(P(=O)(O)O)P(=O)(O)O,outcome,[1],inactive
same,outcome,[2],inactive
same,outcome,[3],inactive
same,outcome,[4],inactive
same,outcome,[5],inactive
same,outcome,[6],inactive
NC(N)=Nc1nc(CSCC/C(N)=N/S(N)(=O)=O)cs1,outcome,[1],inactive
same,outcome,[2],inactive
same,outcome,[3],inactive
same,outcome,[4],inactive
same,outcome,[6],inactive
CCOc1ncc(F)c(=O)[nH]1,outcome,[1],inactive
same,outcome,[3],inactive
same,outcome,[4],inactive
C[C@]12C=CC(=O)C=C1[C@@H](F)C[C@@H]1[C@@H]2[C@@H](O)C[C@@]2(C)[C@H]1CC[C@]2(O)C(=O)CO,outcome,[1],inactive
same,outcome,[3],inactive
same,outcome,[4],inactive
Cc1cc2c(cc1CC(=O)c1sccc1S(=O)(=O)Nc1onc(C)c1Cl)OCO2,outcome,[1],inactive
same,outcome,[3],inactive
same,outcome,[4],inactive
CCCCCCCCCCCCCCCC(=O)O,outcome,[1],inactive
same,outcome,[3],inactive
same,outcome,[4],inactive
CCCCC(CC)CNC(=O)CC(C)OC(=O)CCC(=O)O (stereo not given),outcome,[1],inactive
same,outcome,[3],inactive
same,outcome,[4],inactive
CC(=O)Nc1ncc([N+](=O)[O-])s1,outcome,[1],inactive
same,outcome,[3],inactive
same,outcome,[4],inactive
Nc1ccc(S(N)(=O)=O)cc1,outcome,[1],inactive
same,outcome,[3],inactive
same,outcome,[4],inactive
CN(C)C(=O)COC(=O)Cc1ccc(OC(=O)c2ccc(N=C(N)N)cc2)cc1,outcome,[1],inactive
same,outcome,[3],inactive
same,outcome,[4],inactive
O=C(CCCl)NCCc1ccccc1,outcome,[1],inactive
same,outcome,[3],inactive
same,outcome,[4],inactive
CC1CCN(CCCC(=O)c2ccc(F)cc2)CC1,outcome,[1],inactive
same,outcome,[3],inactive
same,outcome,[4],inactive
CCN1CCC[C@H]1CNC(=O)c1c(O)c(Cl)cc(Cl)c1OC,outcome,[1],inactive
same,outcome,[3],inactive
same,outcome,[4],inactive
CC1(C)S[C@@H]2[C@H](NC(=O)C(c3ccccc3)S(=O)(=O)O)C(=O)N2[C@H]1C(=O)O (stereo not given in full),outcome,[1],inactive
same,outcome,[3],inactive
same,outcome,[4],inactive
Nc1nc(N)nc(-c2cc(Cl)ccc2Cl)n1,outcome,[1],inactive
same,outcome,[3],inactive
same,outcome,[4],inactive
CC(C)(Oc1ccc(C2CC2(Cl)Cl)cc1)C(=O)O (stereo not given),outcome,[1],inactive
same,outcome,[3],inactive
same,outcome,[4],inactive
Oc1ccccc1-c1nnco1,outcome,[1],inactive
same,outcome,[3],inactive
same,outcome,[4],inactive
O=C(Oc1ccccc1)c1ccccc1O,outcome,[1],inactive
same,outcome,[3],inactive
same,outcome,[4],inactive
NC(=O)CC[C@@H]1NC(=O)[C@H](Cc2ccccc2)NC(=O)[C@H](Cc2ccc(O)cc2)NC(=O)CCSSC[C@@H](C(=O)N2CCC[C@H]2C(=O)N[C@@H](CCCN=C(N)N)C(=O)NCC(N)=O)NC(=O)[C@H](CC(N)=O)NC1=O,outcome,[1],inactive
same,outcome,[2],inactive
same,outcome,[3],inactive
same,outcome,[4],inactive
same,outcome,[6],inactive
O=C(O)CSCC(=O)NC1CCSC1=O (stereo not given),outcome,[1],inactive
same,outcome,[3],inactive
same,outcome,[4],inactive
CC(C(=O)O)c1ccc(/C=C2\CCCCC2=O)cc1 (stereo not given),outcome,[1],inactive
same,outcome,[3],inactive
same,outcome,[4],inactive
Nc1c(I)cc(I)c(C(=O)N(CCC(=O)O)c2ccccc2)c1I,outcome,[1],inactive
same,outcome,[3],inactive
same,outcome,[4],inactive
COc1cnc(NS(=O)(=O)c2ccc(N)cc2)nc1,outcome,[1],inactive
same,outcome,[3],inactive
same,outcome,[4],inactive
Cc1cc(O)cc(C)c1Cl,outcome,[1],inactive
same,outcome,[3],inactive
same,outcome,[4],inactive
O=C1O[C@H](CO)[C@@H](O)[C@H](O)[C@H]1O,outcome,[1],inactive
same,outcome,[3],inactive
same,outcome,[4],inactive
CC(=O)Nc1ccc(/C=N/NC(N)=S)cc1,outcome,[1],inactive
same,outcome,[3],inactive
same,outcome,[4],inactive
Cc1[nH]cnc1-c1ccc(Cl)cc1,outcome,[1],inactive
same,outcome,[3],inactive
same,outcome,[4],inactive
CCc1cc(S(=O)(=O)O)c2cc(C(C)C)cccc1-2,outcome,[1],inactive
same,outcome,[3],inactive
same,outcome,[4],inactive
CC(C)Cn1cnc2c(N)nc3ccccc3c21,outcome,[1],inactive
same,outcome,[3],inactive
same,outcome,[4],inactive
O=C(OCc1ccccc1)c1ccccc1,outcome,[1],inactive
same,outcome,[3],inactive
same,outcome,[4],inactive
Cc1ccc(O)c2ncccc12,outcome,[1],inactive
same,outcome,[3],inactive
same,outcome,[4],inactive
CN(C)CCN1CCN(c2cccc(Cl)c2)C1=O,outcome,[1],inactive
same,outcome,[3],inactive
same,outcome,[4],inactive
COC(=O)c1cc(Cl)c(NC(C)=O)cc1OC,outcome,[1],inactive
same,outcome,[3],inactive
same,outcome,[4],inactive
CC(C)(Sc1cc(C(C)(C)C)c(O)c(C(C)(C)C)c1)Sc1cc(C(C)(C)C)c(O)c(C(C)(C)C)c1,outcome,[1],inactive
same,outcome,[3],inactive
same,outcome,[4],inactive
C=CCC1([C@H](C)CCC)C(=O)NC(=O)NC1=O,outcome,[1],inactive
same,outcome,[2],inactive
same,outcome,[3],inactive
same,outcome,[4],inactive
same,outcome,[6],inactive
same,outcome,[8],inactive
same,outcome,[9],inactive
CCc1cccc(CC)c1NC(=O)CN(CC(=O)O)CC(=O)O,outcome,[1],inactive
same,outcome,[3],inactive
same,outcome,[4],inactive
O=C(O)CCc1nc2ccccc2[nH]1,outcome,[1],inactive
same,outcome,[3],inactive
same,outcome,[4],inactive
Cc1onc(-c2ccccc2)c1-c1ccc(S(N)(=O)=O)cc1,outcome,[1],inactive
same,outcome,[3],inactive
same,outcome,[4],inactive
COc1ccnc(CS(=O)c2nc3ccc(OC(F)F)cc3[nH]2)c1OC (stereo not given),outcome,[1],inactive
same,outcome,[3],inactive
same,outcome,[4],inactive
O=C(O)c1c(O)c(-c2ccccc2)nc2ccccc12,outcome,[1],inactive
same,outcome,[3],inactive
same,outcome,[4],inactive
Cc1coc2ccccc2c1=O,outcome,[1],inactive
same,outcome,[3],inactive
same,outcome,[4],inactive
COc1cc(/C=C/C(=O)O[C@H]2CC[C@]34C[C@]35CC[C@]3(C)[C@@H]([C@H](C)CCC=C(C)C)CC[C@@]3(C)[C@@H]5CC[C@H]4C2(C)C)ccc1O,outcome,[1],inactive
same,outcome,[3],inactive
same,outcome,[4],inactive
COC(=O)c1cccnc1,outcome,[1],inactive
same,outcome,[3],inactive
same,outcome,[4],inactive
CNC[C@H](O)[C@@H](O)[C@H](O)[C@H](O)CO,outcome,[1],inactive
same,outcome,[3],inactive
same,outcome,[4],inactive
COc1ccc2cc1Oc1cc3c(cc1OC)CC[N+](C)(C)[C@H]3Cc1ccc(cc1)Oc1c(OC)c(OC)cc3c1[C@@H](C2)[N+](C)(C)CC3,outcome,[1],inactive
same,outcome,[3],inactive
same,outcome,[4],inactive
COc1cc(O)cc(O)c1,outcome,[1],inactive
same,outcome,[3],inactive
same,outcome,[4],inactive
CCN1CCC[C@H]1CNC(=O)c1cc(S(N)(=O)=O)ccc1OC,outcome,[1],inactive
same,outcome,[3],inactive
same,outcome,[4],inactive
Cc1cc2cc3c(C)cc(=O)oc3c(C)c2o1,outcome,[1],inactive
same,outcome,[3],inactive
same,outcome,[4],inactive
COc1ccc(O)cc1,outcome,[1],inactive
same,outcome,[3],inactive
same,outcome,[4],inactive
CC(=O)Oc1cccc2c1C(=O)c1c(OC(C)=O)cc(C(=O)O)cc1C2=O,outcome,[1],inactive
same,outcome,[3],inactive
same,outcome,[4],inactive
